# Data: PubChem BioAssay (NCATS)
# Records with an inconclusive call do not appear. Active and inactive are the calls of the source. Calls follow the shape of the dose curve; as a rule, active = well fitted cell-killing curve with a large enough effect; inconclusive = small, poorly fitted or top-dose-only effect; inactive = flat fitted curve, though single readings scatter.
# Assay: Cell Viability - LYMP2-022 (AID 987);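 also: 0% = DMSO alone and full effect = tetraoctylammonium bromide at 92 µM; nearly all actives have a fitted effect of over 55% in size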
# Details: LYMP2-022 lymphoblastoid cell viability; series mostly up to 92.2 µM; viability change, negative = cytotoxic: at the top concentration
# From the text: NIH Chemical Genomics Center [NCGC]
# NIH Molecular Libraries Screening Centers Network [MLSCN]
# National Institutes of Environmental Health Sciences [NIEHS]
# National Toxicology Program [NTP]
# We have developed a 1536-well cell-based assay for quantitative high throughput screening (qHTS) against a number of cell lines to determine in vitro cytotoxicity of small molecules. This particular assay uses a human lymphoblastoid cell line (LYMP2-022) purchased from Coriell Institute for Medical Research.
# NCGC Assay Protocol Summary:
# The CellTiter-Glo luminescent cell viability assay (Promega) is a homogeneous method to measure the number of viable cells in culture. The end point readout of this assay is based on quantitation of intracellular ATP, an indicator of metabolic activity, using the luciferase reaction. Luciferase catalyzes the oxidation of beetle Luciferin to oxyluciferin and light in the presence of ATP. The luminescent signal is proportional to amount of ATP present.
# Using the CellTiter-Glo luminescent cell viability assay, the amount of cellular ATP was measured in the lymphoblastoid cell line with complete culture medium following compound treatment for 24 hours. The assay was performed in opaque white Kalypsys 1536-well plates. In the screen, tetraoctylammonium bromide was used as positive control. Library compounds were measured for their ability to cause acute toxicity in the cell line, as reflected by a decrease in intracellular ATP levels, in a concentration-dependent manner. […] AC50 values were determined from concentration-response data modeled with the standard Hill equation.
# qHTS protocol for CellTiter Glo lymphoblastoid cellular assay
# [Step] [Parameter] [Value] [Description]
# 1. Reagent; 5 uL; 2500 lymphoblastoid cells/well
# 2. Time; 5 hr; 37 C incubation
# 4. Controls; 23 nL; Tetraoctylammonium bromide 6.4pM to 92 uM
# 5. Time; 24 hr; 37 C incubation
# 6. Reagent; 5 uL; CellTiter Glo reagent
# 7. Time; 30 min; Room Temperature
# 8. Detection; Luminescence; Viewlux plate reader
# Keywords: cell viability, cytotoxicity, lymphoblastoid cell line, luminescence, NTPHTS, NTPHTS_NCGC, NIEHS, DSSTox, MLSMR, MLSCN, NIH Roadmap, qHTS, NCGC
row,SMILES,"viability change, negative = cytotoxic"
1,CCOC(=O)c1ccccc1N,-12% (inactive)
2,c1ccc(Nc2ccc3ccccc3c2)cc1,-4.39% (inactive)
3,CC(C)COC(=O)c1ccccc1C(=O)OCC(C)C,-13.5% (inactive)
4,CC(=O)/C=C/c1ccccc1,-8.38% (inactive)
5,Oc1ccccc1Cl,-1.45% (inactive)
6,Cc1ccccc1O,-2.77% (inactive)
7,c1ccc2c(c1)-c1cccc3cccc-2c13,-4.17% (inactive)
8,O=Cc1ccccc1,-16.2% (inactive)
9,CCOc1cc(C=O)ccc1O,-2.67% (inactive)
10,Oc1c(Cl)c(Cl)c(Cl)c(Cl)c1Cl,-16% (inactive)
11,COC(=O)c1ccccc1C(=O)OC,4.55% (inactive)
